Bioassay records as filed in PubChem.
Most compounds without a hit are left out; they make up all but 19% or so of the library.
TDP1 cell CPT: growth inhibition of DT40 Tdp1-/-;hTDP1 cells with camptothecin (screen for TDP1 inhibitors); chicken DT40 Tdp1-/-;hTDP1 cells + 20 nM CPT, ATP luminescence, 48 h; Potency, µM (titrated, usually from 46.2 µM), usual class: inhibitors; 12% of 420,000 active; further: nearly all actives have a fitted effect of over 55% in size
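Cell growth measured by CellTiter-Glo luminescence after a minimum 48 h, 37 C compound exposure with 20 nM CPT in Tdp1-knockout DT40 cells stably expressing hTDP1, seeded 400/well; qHTS titration format.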
IL-1B inflam inh: blocks inflammasome-driven IL-1 beta release | 4.7% of 360,000 active | activity change, % at 57.5 µM | THP-1 LPS/ATP IL-1B secretion, AlphaLISA, 16 h; stronger effect = lower value | AID 743279; in the data active means activity change below about -50%; inconclusive means mostly about -30% to -49%
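THP-1 cells pretreated 1 hr with compounds (up to 57.5 uM final), then stimulated with LPS (250 ng/mL final) plus ATP (1.25 mM final); secreted IL-1B measured by AlphaLISA after 16 hr, decreased signal indicating inhibition.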
DT40 TDP1 no CPT: qHTS for Inhibitors of human tyrosyl-DNA phosphodiesterase 1 (TDP1): qHTS in cells in absence of CPT | Potency, µM (highest dose often 46.2 µM), hits mostly inhibitors | 15% of 420,000 active | DT40 Tdp1-/- hTDP1 cells, no CPT, ATP luminescence, 48 h; further: nearly all actives have a fitted effect of over 55% in size
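Stably hTDP1-transfected Tdp1-null chicken DT40 cells were treated with library compounds minus camptothecin and grown for at least 48 hr at 37 °C, after which cellular ATP was quantified by luminescence.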
HT1080-NT tox: kills 2HG-producing HT-1080-NT fibrosarcoma cells; 1.6% of 360,000 active; AID 686970; HT-1080-NT fibrosarcoma viability, CellTiter-Glo ATP luminescence, 48 h; Potency, µM (titrated, usually from 46.1 µM), hits mostly cytotoxic;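 further: NT is the 2HG producing partner of a matched IDH1 knockdown line; nearly all actives have a fitted effect of over 55% in size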
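Luminescent CellTiter-Glo readout after 48 hours of compound exposure at 37 degrees C defined viability of HT-1080-NT cells. Activity was normalized to DMSO wells and cell-free media wells; concentration-response curves were fitted and assigned curve classes.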
HT1080 IDH1KD tx: toxicity to HT-1080 IDH1 knockdown cells (counter line). HT-1080 IDH1 knockdown viability, ATP luminescence, 48 h. Potency, µM (series often up to 46.1 µM), hits mostly cytotoxic. 2% of 360,000 active. AID 686971
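Assay cells: HT-1080 with IDH1 knockdown, 750 per well, RPMI/5% FBS. Exposure: 48 h at 37 °C following 2 h pre-incubation. Read: CellTiter-Glo luminescence; fitted concentration-response, curve class assigned.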
Hits are given with their value; . = inactive; ? = inconclusive; / = not tested or not shown; [ ] = remark or other dose. Unless noted, the call rests on the fitted dose curve; in most records, active means well fitted curve in the direction sought with a large enough effect; inconclusive means small, poorly fitted or top-dose-only effect, or another doubt; inactive means no such curve, though single readings can be large; an effect the other way counts as inactive or inconclusive.

SMILES	TDP1 cell CPT	IL-1B inflam inh	DT40 TDP1 no CPT	HT1080-NT tox	HT1080 IDH1KD tx
CC(C)CCNC(=O)C1CCC(CNS(=O)(=O)c2ccc(Cl)cc2)CC1 (stereo unspecified)	.	.	.	.	.
CCOC(=O)c1[nH]c(C)c(C(=O)c2cc(F)ccc2F)c1C	0.82µM	.	0.82µM	0.71µM	0.45µM
O=C(CCS(=O)(=O)c1nc(-c2cccs2)cc(C(F)(F)F)n1)Nc1cc(Br)ccc1O	0.65µM	/	1.2µM	/	/
Cc1cc(C)nc(/N=C(\N)Nc2cccc(OCc3ccccc3)c2)n1	16.4µM	-68.4	11.6µM	?	?
O=C(CC1C(=O)OCCN1Cc1ccccc1)Nc1ccc(F)cc1 (stereo unspecified)	?	/	.	/	/
Cc1ccc(C(=O)NC2CCCc3ccccc32)cc1[N+](=O)[O-] (stereo unspecified)	?	.	14.6µM	?	13µM
CCCCCCNC(=O)n1cc(F)c(=O)[nH]c1=O	11µM	/	15µM	/	/
CNc1nc(Cl)nc2ncn(C)c12	.	.	.	.	.
CC(C)CNC(=S)NNC(=O)c1csc2c1CCC(C)C2 (stereo unspecified)	?	?	20.6µM	?	?
CCc1nn(CCCC(=O)N2CCN(c3cccc(OC)c3)CC2)c(=O)c2cc3occc3n12	.	/	.	/	/
CCOC(=O)C(=CNc1cccnc1Oc1ccc(C)c2c1CCC2)C(=O)OCC	15µM	.	21µM	.	.
O=C(CSc1ccc(Cl)cc1)Nc1ccc(N2CCN(C(=O)c3ccco3)CC2)cc1	?	-68	23µM	?	?
O=C(CNC(=O)c1ccc(Cl)cc1)OCc1cc(=O)n2ccsc2n1	.	/	.	/	/
CCOCCn1c(CN2CCN(CC)CC2)nc2c1c(=O)n(C)c(=O)n2C	.	.	.	.	.
COc1ccc(-c2nc3ccc(C(=O)NCc4ccccc4)cc3nc2-c2ccc(OC)cc2)cc1	?	/	15µM	/	/
O=C(Cc1cccc(NC(=O)C2CCCN(C(=O)CCc3ccccc3)C2)c1)Nc1cccc(C(=O)N2CCCCC2)c1 (stereo unspecified)	16µM	.	21µM	.	.
CCOC(=O)C1(CCOc2ccccc2)CCN(Cc2ccc3nonc3c2)CC1	?	.	21µM	.	.
CCOC(=O)[C@@H]1[C@H]2COc3cc(OC)ccc3[C@@H]2N2C(=O)N(c3ccc(OC)cc3)C(=O)[C@]12C	.	.	.	.	.
O=C(Nc1ccc(Cl)c(S(=O)(=O)N2CCCCC2)c1)c1ccncc1	14.6µM	.	13µM	?	.
CCC(C)C(=O)Nc1cc(OC)c(OC)cc1C(=O)O (stereo unspecified)	.	.	.	.	.
Cc1ccc(C2C3=C(NCCN=C3c3ccccc3)C(=O)N2c2ccccc2)cc1 (stereo unspecified)	21µM	-63	23µM	11µM	?
O=C(NCc1ccncc1)Nc1cccc(Cl)c1	.	.	.	.	.
Cc1nn(Cc2ccccc2Cl)c(C)c1NC(=O)C1C2CCC(O2)C1C(=O)O (stereo unspecified)	.	.	?	.	.
CC(C)S(=O)(=O)N1CCN(c2nc(-c3cccs3)nc3ccccc23)CC1	11.2µM	/	17.8µM	.	.
O=[N+]([O-])c1cc([N+](=O)[O-])c(Oc2cc(F)cc(F)c2)cc1NN1CCCCC1	18µM	.	.	.	.
SMILES	TDP1 cell CPT	IL-1B inflam inh	DT40 TDP1 no CPT	HT1080-NT tox	HT1080 IDH1KD tx
C=CCc1ccccc1OCC(O)CN1CCN(CCN2C(=O)c3cccc4cccc(c34)C2=O)CC1 (stereo unspecified)	?	-70	?	.	.
COc1ccc(N2C(=O)CS(=O)(=O)C23C(=O)N(Cc2ccccc2)c2ccccc23)cc1 (stereo unspecified)	.	/	?	/	/
O=C(COc1ccc(Br)cc1)NCCNC(=O)c1ccncc1	.	.	.	.	.
O=C(NNC(=O)c1ccc(Br)cc1)c1ccncc1	.	.	.	.	.
CSc1ccc(CN(C)C(=O)c2cccc(S(=O)(=O)N3CCN(Cc4ccccc4)CC3)c2)cc1	16µM	-72	13µM	?	.
COc1cc(S(=O)(=O)N2CCN=C2c2ccccc2)ccc1F	?	.	23µM	?	?
CCc1nc2ccccc2c(C(=O)Nc2ccc(F)cc2)c1C	.	.	.	.	.
Cc1ccc(-c2nnn(CC(=O)N(CC(=O)NC3CCCCC3)c3cccc(F)c3)n2)o1	.	.	.	.	.
O=S(=O)(c1cccc(F)c1)N1CCN(c2ncnc3scc(-c4ccc(F)cc4)c23)CC1	15µM	.	12µM	.	.
CC1=CC(c2ccccc2)=NS(=O)(=O)N1	.	-104.0	.	.	.
Cc1nn(-c2cccc(Cl)c2)c(Cl)c1/C=N/NC(=O)c1cccs1	16µM	.	13µM	.	?
CCOc1ccc(/C=C2\NC(=S)NC2=O)cc1	?	.	.	.	.
Cc1cc(=O)c2ccc(Cl)cc2[nH]1	.	.	.	.	.
CN1CCN(C(CNC(=O)C(=O)Nc2ccccc2C#N)c2ccc3c(c2)OCO3)CC1 (stereo unspecified)	.	/	.	/	/
COc1ccc(/C=N/NC(=O)c2nc(-c3ccccc3)n(-c3ccccc3)n2)c(O)c1	?	.	16µM	?	?
CN(C)CCCN(C(=O)c1ccc(S(=O)(=O)N(C)Cc2ccccc2)cc1)c1nc2c(F)cccc2s1	?	-96	.	?	.
COc1ccc(-c2coc3c(CN4CCCCC4C)c(O)ccc3c2=O)cc1 (stereo unspecified)	6.5µM	.	18µM	.	.
COC(=O)[C@@H]1CCCN1C(=O)c1cnn(-c2nccc(-c3cc(C)sc3C)n2)c1C1CC1	.[9.04 µM]	/	?	/	/
CCOC(=O)c1ccccc1NC(=O)c1cc2sccc2n1C	.	.	.	.	.
O=C(NCCCNc1ccnc2cc(Cl)ccc12)c1ccccc1F	?	.	?	.	.
CCCCCCCCCC[n+]1cccc(Br)c1	1.4µM	/	5µM	/	/
O=C(Nc1ccc(Cl)cn1)C1CCCN1S(=O)(=O)c1ccccc1 (stereo unspecified)	21µM	.	12µM	.	.
Cc1nc2ccccc2c(=O)n1-c1cccc(NS(=O)(=O)c2ccccc2)c1	.	.	.	.	.
CC(=O)Nc1ccc(C(=O)N2CCCc3ccccc32)cc1	.	.	.	.	.
